# Laboratory results: ChEMBL document CHEMBL1961873, “Compounds: GSK PKIS; Assays: Nanosyn kinase panel” (2012)
# Assays:
# [1] = target: Tyrosine-protein kinase receptor UFO (Homo sapiens) (UniProt P30530); conditions: at 1 µM
# [2] = target: Tyrosine-protein kinase Blk (Homo sapiens) (UniProt P51451); conditions: at 0.1 µM
# [3] = target: Tyrosine-protein kinase Blk (Homo sapiens) (UniProt P51451); conditions: at 1 µM
# [4] = target: T1, Cytoplasmic tyrosine-protein kinase BMX (Homo sapiens) (UniProt P51813); conditions: at 0.1 µM
# T1 sequence (whole entry): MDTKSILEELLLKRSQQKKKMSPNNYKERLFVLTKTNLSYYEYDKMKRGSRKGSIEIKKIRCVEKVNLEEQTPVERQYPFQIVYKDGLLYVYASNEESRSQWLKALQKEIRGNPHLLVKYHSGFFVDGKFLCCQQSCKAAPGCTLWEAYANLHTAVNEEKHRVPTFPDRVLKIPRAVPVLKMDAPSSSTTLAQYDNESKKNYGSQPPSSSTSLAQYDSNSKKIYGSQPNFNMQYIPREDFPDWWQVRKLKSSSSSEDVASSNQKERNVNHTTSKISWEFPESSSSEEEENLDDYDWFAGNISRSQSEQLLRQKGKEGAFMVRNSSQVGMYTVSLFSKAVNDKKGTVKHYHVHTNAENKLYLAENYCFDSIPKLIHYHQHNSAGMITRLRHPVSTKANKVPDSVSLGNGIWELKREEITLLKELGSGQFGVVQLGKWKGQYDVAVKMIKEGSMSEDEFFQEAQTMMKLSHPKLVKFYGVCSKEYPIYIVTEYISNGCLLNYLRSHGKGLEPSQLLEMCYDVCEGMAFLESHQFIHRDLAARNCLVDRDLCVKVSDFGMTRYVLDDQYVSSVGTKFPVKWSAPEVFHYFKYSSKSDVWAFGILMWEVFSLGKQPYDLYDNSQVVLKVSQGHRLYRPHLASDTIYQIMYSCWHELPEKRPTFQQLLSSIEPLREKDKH
# [5] = target: T1, Cytoplasmic tyrosine-protein kinase BMX (Homo sapiens); conditions: at 1 µM
# [6] = target: Protein-tyrosine kinase 6 (Homo sapiens) (UniProt Q13882); conditions: at 0.1 µM
# [7] = target: Protein-tyrosine kinase 6 (Homo sapiens) (UniProt Q13882); conditions: at 1 µM
# [8] = target: Tyrosine-protein kinase BTK (Homo sapiens) (UniProt Q06187); conditions: at 0.1 µM
# [9] = target: Tyrosine-protein kinase BTK (Homo sapiens) (UniProt Q06187); conditions: at 1 µM
# [10] = target: Tyrosine-protein kinase CSK (Homo sapiens) (UniProt P41240); conditions: at 0.1 µM
# [11] = target: Tyrosine-protein kinase CSK (Homo sapiens) (UniProt P41240); conditions: at 1 µM
# [12] = target: T2, Discoidin domain-containing receptor 2 (Homo sapiens) (UniProt Q16832); conditions: at 0.1 µM
# T2 sequence (whole entry): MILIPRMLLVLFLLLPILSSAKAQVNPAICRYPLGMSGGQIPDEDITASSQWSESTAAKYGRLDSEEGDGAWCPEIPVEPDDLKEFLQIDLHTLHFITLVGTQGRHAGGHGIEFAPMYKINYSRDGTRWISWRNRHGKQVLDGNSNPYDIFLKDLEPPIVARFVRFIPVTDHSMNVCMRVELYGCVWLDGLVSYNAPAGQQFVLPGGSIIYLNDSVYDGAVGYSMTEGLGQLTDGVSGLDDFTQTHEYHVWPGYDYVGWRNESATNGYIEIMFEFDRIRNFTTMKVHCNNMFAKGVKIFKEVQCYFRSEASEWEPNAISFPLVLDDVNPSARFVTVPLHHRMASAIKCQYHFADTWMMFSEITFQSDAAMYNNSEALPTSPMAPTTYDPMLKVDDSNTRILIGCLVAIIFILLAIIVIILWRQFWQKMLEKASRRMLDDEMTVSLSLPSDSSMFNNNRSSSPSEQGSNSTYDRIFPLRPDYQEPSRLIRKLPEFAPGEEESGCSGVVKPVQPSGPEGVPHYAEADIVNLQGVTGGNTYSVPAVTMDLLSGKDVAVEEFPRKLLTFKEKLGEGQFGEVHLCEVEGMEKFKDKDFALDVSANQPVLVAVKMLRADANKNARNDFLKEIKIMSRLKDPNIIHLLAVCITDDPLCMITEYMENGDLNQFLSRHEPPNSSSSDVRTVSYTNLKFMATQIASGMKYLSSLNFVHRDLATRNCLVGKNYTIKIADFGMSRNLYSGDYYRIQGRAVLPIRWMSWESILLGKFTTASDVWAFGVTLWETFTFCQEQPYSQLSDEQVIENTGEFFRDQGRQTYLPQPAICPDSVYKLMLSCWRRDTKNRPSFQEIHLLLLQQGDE
# [13] = target: T2, Discoidin domain-containing receptor 2 (Homo sapiens); conditions: at 1 µM
# [14] = target: Epidermal growth factor receptor (Homo sapiens) (UniProt P00533); conditions: at 0.1 µM
# [15] = target: Epidermal growth factor receptor (Homo sapiens) (UniProt P00533); conditions: at 1 µM
# [16] = test system: Epidermal growth factor receptor (Homo sapiens), P00533 [L858R]; conditions: at 0.1 µM
# [17] = test system: Epidermal growth factor receptor (Homo sapiens), P00533 [L858R]; conditions: at 1 µM
# [18] = test system: Epidermal growth factor receptor (Homo sapiens), P00533 [L861Q]; conditions: at 0.1 µM
# [19] = test system: Epidermal growth factor receptor (Homo sapiens), P00533 [L861Q]; conditions: at 1 µM
# [20] = test system: Epidermal growth factor receptor (Homo sapiens), P00533 [T790M]; conditions: at 0.1 µM
# Sequence of Epidermal growth factor receptor (Homo sapiens), P00533 [T790M] (P00533 whole entry T790M): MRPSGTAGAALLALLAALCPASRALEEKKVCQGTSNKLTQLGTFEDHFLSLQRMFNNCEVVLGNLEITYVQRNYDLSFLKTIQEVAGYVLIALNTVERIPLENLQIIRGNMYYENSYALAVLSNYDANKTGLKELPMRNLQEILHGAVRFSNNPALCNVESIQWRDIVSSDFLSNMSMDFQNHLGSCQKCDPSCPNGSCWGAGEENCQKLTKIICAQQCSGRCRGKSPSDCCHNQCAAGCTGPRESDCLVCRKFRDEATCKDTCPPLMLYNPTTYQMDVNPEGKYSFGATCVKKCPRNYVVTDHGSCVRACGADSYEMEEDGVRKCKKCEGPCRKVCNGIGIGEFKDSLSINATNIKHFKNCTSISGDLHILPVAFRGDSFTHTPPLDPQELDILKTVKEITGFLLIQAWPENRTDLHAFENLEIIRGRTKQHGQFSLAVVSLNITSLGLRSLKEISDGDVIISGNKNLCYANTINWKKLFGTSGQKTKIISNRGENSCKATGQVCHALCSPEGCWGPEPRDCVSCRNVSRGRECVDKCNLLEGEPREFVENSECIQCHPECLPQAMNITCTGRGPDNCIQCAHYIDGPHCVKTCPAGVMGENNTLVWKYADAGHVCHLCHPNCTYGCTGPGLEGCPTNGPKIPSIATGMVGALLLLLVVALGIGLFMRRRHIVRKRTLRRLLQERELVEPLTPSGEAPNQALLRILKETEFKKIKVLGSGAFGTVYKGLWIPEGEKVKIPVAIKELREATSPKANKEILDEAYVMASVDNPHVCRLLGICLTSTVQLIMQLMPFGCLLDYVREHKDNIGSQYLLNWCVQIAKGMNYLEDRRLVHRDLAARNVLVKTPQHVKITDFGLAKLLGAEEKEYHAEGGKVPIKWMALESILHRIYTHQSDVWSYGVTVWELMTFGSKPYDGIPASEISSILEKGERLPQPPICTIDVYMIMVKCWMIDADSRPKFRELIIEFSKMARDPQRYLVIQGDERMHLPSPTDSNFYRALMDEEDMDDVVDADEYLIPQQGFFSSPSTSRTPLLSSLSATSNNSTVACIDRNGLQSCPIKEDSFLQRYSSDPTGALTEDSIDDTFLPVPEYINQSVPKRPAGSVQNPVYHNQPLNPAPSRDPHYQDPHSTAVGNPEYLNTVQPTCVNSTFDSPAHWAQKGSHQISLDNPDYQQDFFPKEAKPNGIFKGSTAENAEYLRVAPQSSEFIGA
# Sequence of Tyrosine-protein kinase receptor UFO (Homo sapiens) (P30530 whole entry): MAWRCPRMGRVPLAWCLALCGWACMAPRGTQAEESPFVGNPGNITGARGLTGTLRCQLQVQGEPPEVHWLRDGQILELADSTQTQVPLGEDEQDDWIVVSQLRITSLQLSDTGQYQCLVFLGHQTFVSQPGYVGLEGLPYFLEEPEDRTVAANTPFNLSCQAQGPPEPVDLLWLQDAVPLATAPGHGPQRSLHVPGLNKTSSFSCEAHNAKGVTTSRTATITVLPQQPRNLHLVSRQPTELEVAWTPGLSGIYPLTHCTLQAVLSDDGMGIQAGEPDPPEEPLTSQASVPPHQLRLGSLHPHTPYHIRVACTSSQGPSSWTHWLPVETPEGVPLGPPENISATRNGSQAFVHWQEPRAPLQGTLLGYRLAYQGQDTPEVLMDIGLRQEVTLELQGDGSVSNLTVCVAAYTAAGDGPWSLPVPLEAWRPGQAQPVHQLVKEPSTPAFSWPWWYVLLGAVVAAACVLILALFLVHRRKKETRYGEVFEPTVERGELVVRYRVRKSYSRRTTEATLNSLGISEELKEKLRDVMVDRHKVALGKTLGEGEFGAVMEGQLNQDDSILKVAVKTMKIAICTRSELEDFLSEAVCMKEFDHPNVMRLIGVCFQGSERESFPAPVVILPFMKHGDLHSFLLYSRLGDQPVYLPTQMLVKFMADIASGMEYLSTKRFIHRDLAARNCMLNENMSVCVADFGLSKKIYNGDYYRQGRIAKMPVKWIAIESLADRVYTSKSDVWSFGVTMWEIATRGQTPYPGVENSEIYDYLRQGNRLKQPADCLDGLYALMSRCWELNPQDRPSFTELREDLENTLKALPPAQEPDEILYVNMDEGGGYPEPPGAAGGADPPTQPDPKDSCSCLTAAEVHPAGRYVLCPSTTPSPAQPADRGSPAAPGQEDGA
# Sequence of Epidermal growth factor receptor (Homo sapiens), P00533 [L858R] (P00533 whole entry L858R): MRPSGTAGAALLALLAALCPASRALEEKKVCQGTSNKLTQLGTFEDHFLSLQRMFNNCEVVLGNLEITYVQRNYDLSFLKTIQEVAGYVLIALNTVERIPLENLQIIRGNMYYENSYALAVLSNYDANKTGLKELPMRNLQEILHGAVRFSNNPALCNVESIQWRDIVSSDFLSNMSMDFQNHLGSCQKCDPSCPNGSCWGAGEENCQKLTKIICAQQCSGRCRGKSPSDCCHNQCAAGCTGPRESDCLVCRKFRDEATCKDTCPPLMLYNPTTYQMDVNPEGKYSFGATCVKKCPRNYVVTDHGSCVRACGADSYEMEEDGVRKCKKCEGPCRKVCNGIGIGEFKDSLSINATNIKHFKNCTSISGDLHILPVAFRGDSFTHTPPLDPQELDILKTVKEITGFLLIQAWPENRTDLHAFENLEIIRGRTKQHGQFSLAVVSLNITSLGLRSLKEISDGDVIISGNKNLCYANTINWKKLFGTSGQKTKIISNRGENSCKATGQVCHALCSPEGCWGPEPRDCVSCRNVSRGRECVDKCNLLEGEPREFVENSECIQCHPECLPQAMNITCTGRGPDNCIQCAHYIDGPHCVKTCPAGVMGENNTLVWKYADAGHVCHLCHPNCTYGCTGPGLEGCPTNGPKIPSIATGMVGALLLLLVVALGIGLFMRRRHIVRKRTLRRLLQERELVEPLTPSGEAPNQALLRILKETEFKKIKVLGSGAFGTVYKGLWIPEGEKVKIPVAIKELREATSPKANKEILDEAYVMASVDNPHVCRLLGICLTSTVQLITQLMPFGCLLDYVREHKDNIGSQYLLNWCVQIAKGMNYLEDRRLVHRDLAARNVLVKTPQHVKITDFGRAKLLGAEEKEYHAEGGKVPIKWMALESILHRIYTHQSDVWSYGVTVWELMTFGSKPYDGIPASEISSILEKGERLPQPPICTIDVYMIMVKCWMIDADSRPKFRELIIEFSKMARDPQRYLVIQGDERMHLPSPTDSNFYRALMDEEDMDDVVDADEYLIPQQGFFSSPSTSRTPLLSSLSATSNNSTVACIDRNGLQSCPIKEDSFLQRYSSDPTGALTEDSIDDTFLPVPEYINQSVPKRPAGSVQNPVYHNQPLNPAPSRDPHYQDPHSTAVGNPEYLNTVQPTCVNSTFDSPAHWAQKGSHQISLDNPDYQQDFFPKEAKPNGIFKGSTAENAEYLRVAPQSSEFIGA
# Sequence of Tyrosine-protein kinase CSK (Homo sapiens) (P41240 2-450 limits assumed): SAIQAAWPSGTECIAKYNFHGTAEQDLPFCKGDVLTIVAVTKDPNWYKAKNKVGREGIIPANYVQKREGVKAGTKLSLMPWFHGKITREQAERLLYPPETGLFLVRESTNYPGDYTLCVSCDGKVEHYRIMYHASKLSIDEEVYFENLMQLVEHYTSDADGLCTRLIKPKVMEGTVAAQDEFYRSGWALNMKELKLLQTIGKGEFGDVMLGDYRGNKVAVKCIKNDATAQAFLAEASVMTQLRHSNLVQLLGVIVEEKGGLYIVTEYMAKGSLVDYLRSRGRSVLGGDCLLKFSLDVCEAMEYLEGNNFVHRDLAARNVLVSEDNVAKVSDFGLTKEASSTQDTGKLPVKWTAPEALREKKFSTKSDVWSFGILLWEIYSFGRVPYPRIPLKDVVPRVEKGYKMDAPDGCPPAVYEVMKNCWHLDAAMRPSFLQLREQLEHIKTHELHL
# Sequence of Epidermal growth factor receptor (Homo sapiens), P00533 [L861Q] (P00533 whole entry L861Q): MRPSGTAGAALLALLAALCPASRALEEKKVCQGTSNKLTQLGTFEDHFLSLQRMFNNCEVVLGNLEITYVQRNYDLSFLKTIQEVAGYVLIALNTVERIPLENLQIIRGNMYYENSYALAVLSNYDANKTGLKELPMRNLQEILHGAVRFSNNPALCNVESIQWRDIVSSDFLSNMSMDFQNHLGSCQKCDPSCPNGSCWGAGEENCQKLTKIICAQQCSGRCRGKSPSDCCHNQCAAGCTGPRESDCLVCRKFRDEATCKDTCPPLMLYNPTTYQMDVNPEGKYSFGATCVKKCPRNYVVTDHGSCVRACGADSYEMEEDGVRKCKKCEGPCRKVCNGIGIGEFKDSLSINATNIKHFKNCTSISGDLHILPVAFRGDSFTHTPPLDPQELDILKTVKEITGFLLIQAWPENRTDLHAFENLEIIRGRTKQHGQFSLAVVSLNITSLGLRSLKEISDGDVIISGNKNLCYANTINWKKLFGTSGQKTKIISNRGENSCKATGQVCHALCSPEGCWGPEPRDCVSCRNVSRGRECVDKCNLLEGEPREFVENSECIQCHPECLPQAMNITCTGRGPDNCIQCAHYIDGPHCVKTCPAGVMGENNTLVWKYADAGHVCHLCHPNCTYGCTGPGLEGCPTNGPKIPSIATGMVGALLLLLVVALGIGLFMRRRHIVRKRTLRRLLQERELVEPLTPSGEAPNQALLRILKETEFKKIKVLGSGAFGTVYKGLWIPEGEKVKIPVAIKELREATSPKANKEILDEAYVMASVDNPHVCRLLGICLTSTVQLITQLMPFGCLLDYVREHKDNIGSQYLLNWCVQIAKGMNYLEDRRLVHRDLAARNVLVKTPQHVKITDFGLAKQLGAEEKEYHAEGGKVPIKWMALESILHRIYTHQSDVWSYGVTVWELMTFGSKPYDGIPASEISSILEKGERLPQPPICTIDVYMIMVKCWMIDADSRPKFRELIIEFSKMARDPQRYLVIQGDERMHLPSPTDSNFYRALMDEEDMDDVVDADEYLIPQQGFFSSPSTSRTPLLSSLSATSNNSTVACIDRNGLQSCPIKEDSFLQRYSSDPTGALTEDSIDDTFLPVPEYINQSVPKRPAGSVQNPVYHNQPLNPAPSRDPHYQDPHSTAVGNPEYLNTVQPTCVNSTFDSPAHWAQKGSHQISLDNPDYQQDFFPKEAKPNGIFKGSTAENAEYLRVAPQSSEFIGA
SMILES,inhibition [1],inhibition [2],inhibition [3],inhibition [4],inhibition [5],inhibition [6],inhibition [7],inhibition [8],inhibition [9],inhibition [10],inhibition [11],inhibition [12],inhibition [13],inhibition [14],inhibition [15],inhibition [16],inhibition [17],inhibition [18],inhibition [19],inhibition [20]
CC1=C(C(=O)Nc2ccc3[nH]ncc3c2)C(c2ccc3ccccc3c2)CC(=O)N1 (centres undefined),-3.18%,13.4%,58.5%,-1.63%,3.91%,3.76%,6.55%,0.23%,11.4%,4.44%,8.49%,1.3%,0.24%,1.29%,5.76%,3.81%,6.61%,2.89%,1.33%,1.06%
O=C1NC(=O)C(c2ccc(Cl)cc2)=C1Nc1ccc(Cl)c(C(=O)O)c1,7.43%,-0.2%,-2.5%,-4.08%,-3.08%,0.06%,-1.29%,-0.05%,0.05%,-3.37%,-4.62%,0.03%,2.46%,1.07%,6.73%,-2.2%,6.41%,0.32%,1.03%,-0.88%
Cn1cc(C=C2C(=O)Nc3cccnc32)c2ccccc21,19.1%,–,–,3.27%,4.89%,0.63%,2.28%,1.87%,3.46%,1.5%,-0.79%,0.93%,4.03%,–,–,–,–,–,–,–
COc1ccc(-c2ccncc2)cc1C(N)=O,-7.29%,3.55%,3.47%,3.29%,5.58%,3.09%,3.57%,-1.01%,-0.13%,2.75%,2.12%,2.19%,2.53%,4.47%,4.86%,5.16%,4.73%,4.48%,6.9%,0.43%
O=C1NC(=O)C(N2CCc3ccccc32)=C1c1ccc(Cl)cc1,-2.89%,2.66%,4.59%,-0.48%,5.82%,4.84%,4.71%,0.29%,0.58%,3.38%,0.75%,3.2%,8.8%,-0.66%,3.22%,-1.38%,5.23%,4.7%,2.74%,2.82%
CN1CCC(C(=O)Nc2n[nH]c3nnc(-c4ccccc4)cc23)CC1,–,3.19%,1.79%,4.52%,3.87%,4.01%,6.78%,-0.63%,-0.24%,4.02%,6.5%,0.55%,1%,10.2%,7.57%,1.7%,3.79%,2.96%,6.37%,1.89%
CCN1CCC(CC(=O)Nc2n[nH]c3nc(-c4cccs4)c(Br)cc23)CC1,2.24%,-1.4%,0.14%,-3.73%,-1.1%,-3.07%,0.94%,-1.38%,0.05%,–,-4.84%,-0.58%,0.03%,1.1%,3.65%,0.06%,3.28%,-0.27%,1.14%,-1.65%
O=C1Nc2ccc(C(=O)c3ccco3)cc2C1=Cc1cc(Cl)c(O)c(Cl)c1,-5.53%,3.04%,19.1%,-1.7%,5.27%,4.83%,6.88%,1.4%,1.76%,6.31%,7.85%,2.1%,6.8%,1.89%,5.16%,4.06%,13.7%,3.88%,19.6%,1.42%
Cc1cc(O)cc(C)c1/C=C/c1cncc(-c2nn[nH]n2)c1,-3.63%,0.83%,48.1%,11.2%,66.3%,29.6%,86.3%,-0.39%,7.14%,8.08%,43.4%,1.73%,6.08%,-1.53%,15.8%,10.4%,56.9%,3.95%,21.2%,2.17%
COc1cc2ncn(-c3cc(O[C@@H](C)c4ccccc4Cl)c(C(N)=O)s3)c2cc1OC,-5.82%,11.1%,51.2%,2.71%,6.64%,-0.13%,7.91%,-0.58%,1.4%,1.7%,5.68%,1.33%,1.58%,0.08%,7.32%,5.96%,26.9%,3.26%,7.73%,1.35%
CS(=O)(=O)Nc1ccc(N/C=C2\C(=O)Nc3ccccc32)cc1,4.47%,0.62%,18.2%,-1.58%,0.63%,-4.62%,-2.23%,-1.06%,-0.9%,-9.22%,-6.43%,0.64%,0.83%,0.27%,1.45%,-0.02%,-5.94%,0.35%,-1.41%,-1.68%
CCCN1CCC(Oc2cc(Nc3nc(Nc4cccc(F)c4C(N)=O)c4cc[nH]c4n3)c(OC)cc2Cl)CC1,6.29%,0.32%,4.43%,-3.07%,0.44%,2.81%,14.8%,0.06%,0.8%,-0.02%,0.71%,5.18%,9.57%,1.11%,2.64%,1.86%,1.31%,1.13%,0.75%,-0.41%
COc1cc(C=NNc2ncnc3c2cnn3-c2ccccc2)ccc1O,10.6%,10.3%,65.5%,3.92%,21.9%,2.93%,14.2%,1.25%,2.34%,4.22%,5.56%,5.59%,13.6%,6.29%,36.2%,27.3%,79.6%,6.66%,38.2%,0.71%
NC(=O)c1cccc(Nc2nccc(Nc3cccc4[nH]ncc34)n2)c1,7.82%,9.56%,66.3%,21.6%,73.8%,68.6%,99.7%,3.23%,19.9%,-2.2%,26.5%,19.9%,77.6%,2.96%,24.1%,13.4%,70.1%,3.36%,27.8%,-1.89%
